Test results from PubChem BioAssay AID1851 (National Center for Advancing Translational Sciences (NCATS), 2009).
“And” between values parts separate entries of the source, which are not always exact repeats. Identical values can stand only once. In all, about 16,000 compounds went through this assay and about 4,000 (25%) were called active. Roughly 26% stayed inconclusive and do not appear here. Calls come from the whole dose curve; as a rule, active = well fitted curve in the direction sought with a large enough effect; inconclusive = small, poorly fitted or top-dose-only effect, or effect the other way; inactive = no such curve, though single readings can be large or run the other way. Only a sample is shown. Some structures have more than one record in an assay (separate samples or runs), and their calls can disagree.

Target: Cytochrome P450 2C9 (Homo sapiens) (UniProt P11712)
Test: Cytochrome panel assay with activity outcomes
Settings: recombinant CYP, pro-luciferin dealkylation, luminescence, p450-cyp2c9; series mostly up to 57.1 µM; activity, negative = inhibition: at the top concentration
% is set by controls: 0 for no effect and ±100 for the full control effect.

Chain of Cytochrome P450 2C9 (Homo sapiens) (P11712 whole entry, looked up): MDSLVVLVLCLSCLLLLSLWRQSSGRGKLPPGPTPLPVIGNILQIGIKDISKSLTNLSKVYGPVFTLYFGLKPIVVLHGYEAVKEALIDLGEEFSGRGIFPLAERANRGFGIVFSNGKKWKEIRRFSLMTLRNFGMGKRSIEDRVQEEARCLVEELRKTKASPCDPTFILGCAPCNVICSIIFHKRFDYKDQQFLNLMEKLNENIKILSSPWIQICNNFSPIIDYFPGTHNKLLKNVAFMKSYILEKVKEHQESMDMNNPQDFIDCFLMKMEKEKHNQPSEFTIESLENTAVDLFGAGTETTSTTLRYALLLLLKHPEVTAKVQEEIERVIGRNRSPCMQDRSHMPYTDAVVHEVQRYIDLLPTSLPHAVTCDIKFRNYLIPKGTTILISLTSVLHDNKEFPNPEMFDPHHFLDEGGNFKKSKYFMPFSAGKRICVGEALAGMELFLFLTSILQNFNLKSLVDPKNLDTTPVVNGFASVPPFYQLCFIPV

activity, negative = inhibition, inactive:
O=c1c[n+](CCCC[n+]2cc(=O)o[nH]2)[nH]o1 10.6% [at 11.4 µM]
Cc1cc(NC(=O)c2nn(C)c(C)c2[N+](=O)[O-])no1 -8.43%
CN(C)CCCNc1ncnc2nc[nH]c12 3.87% [at 11.4 µM]
C=C[C@]1(C)C[C@H](OC(=O)CO)[C@]2(C)C3C(=O)CC[C@]3(CC[C@H]2C)[C@H](C)[C@H]1O (some centres undefined) 4.64% [at 11.4 µM]
CCNC(=O)CSc1nnc(C2CC2)n1-c1ccccc1 -23.2%
C[C@H]1/C=C\CC(=O)OC[C@H](C)C(=O)N2CCC[C@@H]2C(=O)OC1 4.32% [at 11.4 µM]
COc1cccc(Cn2c(=O)c(-c3cccs3)nc3cnc(N(C)C)nc32)c1 -19.1%
CC1CCC(=NNC(=O)Cc2ccccc2)CC1 (centres undefined) -15.6%
CCS(=O)(=O)N1CCC(C(=O)NCc2ccc(F)cc2Cl)CC1 21.2%
COc1ccccc1CN1CCC2(CC1)CCN(C(=O)c1ccco1)CC2 11.3%
c1ccc(-c2ccc(N3CC[C@@]4(CCCNC4)C3)cc2)cc1 -3.55%
CN(C)CCNc1nc2c(c(=O)n(C)c(=O)n2C)n1C 4.45% [at 11.4 µM]
COc1ccc(NC(=O)COc2ccc(CNCCCN3CCOCC3)cc2OC)cc1 -29.9%
CCNc1ncc2nc(-c3cccs3)c(=O)n(CCc3ccccc3)c2n1 -4.57%
Cc1nc2cnc(Oc3ccccc3)nc2n(C)c1=O -6.38%
O=c1c(-c2ccc(F)cc2)nc2cnc(N3CCOCC3)nc2n1Cc1cccs1 -0.555%
COC(=O)[C@H](C)NC(=O)C/C=C\[C@@H](C)[C@H]1C=C[C@H](O)[C@@H](CO)O1 -20.2% [at 11.4 µM]
O=[N+]([O-])c1cc(/C=N/O)ccc1SCc1ccccc1 19.7%
CC(=O)NC1(c2ccc(F)cc2)CCN(C(=O)Nc2ccc(F)cc2F)CC1 -28.9%
O=S(=O)(c1cnccc1N1CCN(CCO)CC1)N1CCCC1 8.09% [at 11.4 µM]
COc1ccc(C(=O)N2CC3(CC(c4cccc([N+](=O)[O-])c4)=NO3)C[C@H]2C(=O)NCC(N)=O)cc1 (some centres undefined) -29.6%
C=C(C)CN(CC#N)CC(=C)C 11% [at 11.4 µM]
CC[C@H]1C(=O)OC[C@H]1Cc1cncn1C -28.6% [at 25.6 µM]
COc1cc(OC)c(C(=O)CCCCN2CCC3(CC2)NC(=O)NC3=O)cc1NS(=O)(=O)c1ccc(C(F)(F)F)cc1 22.9%
CN(C)/C=C/C(=O)c1ccc(F)cc1 -17.2%
OCCCN=C1CCCCC1 -11% [at 11.4 µM]
Clc1ccccc1-c1cc(NCCN2CCOCC2)ncn1 16.8% [at 2.29 µM]
Cc1c(C(=O)O)nc(/C=C\C(=O)O)[nH]c1=O -11.9% [at 11.4 µM]
CCNc1ncc2nc(-c3cc(F)cc(F)c3)c(=O)n(CCC#N)c2n1 20.9%
N#Cc1ccccc1-c1ccc2ncnc(N3CCNCC3)c2c1 26.5% [at 2.29 µM]
Cc1cnc(CNc2cc(-c3ccccc3Cl)ncn2)cn1 8.89% [at 2.29 µM]
Cc1cc(C)n2c(SCC(=O)N(C)C3CCS(=O)(=O)C3)nnc2n1 (centres undefined) -6.22%
COCCNC(=O)CCCCCn1c(=S)[nH]c2ccccc2c1=O 18.2%
CCCN1CCN(CCCNC(=O)Cn2nc(-c3ccc(C)cc3)ccc2=O)CC1 -9.34%
CN(Cc1ccco1)c1ncncc1-c1cccc(C#N)c1 2.42% [at 2.29 µM]
CN(C(=S)NC(=O)c1ccccc1Br)C1CCCCC1 -17.8%
Cc1cc(C)nc(Nc2n[nH]c(COc3ccc4ccccc4c3)n2)n1 -13.6%
Fc1ccc(Nc2ncnc3ccc(-c4ccoc4)cc23)cc1 -12.3% [at 2.29 µM]
OCC1CCCN(Cc2ccc(-c3ccccc3)cc2)C1 (centres undefined) -14%
C[C@]1(O)CC[C@H]2[C@H]3CC=C4N5CCN=C5CC[C@@]4(C)[C@H]3CC[C@@]21C -4.16% [at 11.4 µM]
O=C(O)CSSCC(=O)O 22.5% [at 11.4 µM]
Cc1ccc(S(=O)(=O)N2CCC(C(=O)O)(c3ccccc3)CC2)cc1 -9.94% [at 11.4 µM]
O=C(O)CNCCc1ccccc1 12.3% [at 11.4 µM]
O=C1c2c(O)cc(O)cc2O[C@@H](c2ccc(O)c(O)c2)[C@H]1O -23.7%
C[C@H](NCCC(c1ccccc1)c1ccccc1)c1ccccc1 -21.9% [at 25.6 µM]
COc1ccccc1CNc1ncncc1-c1ccccc1C 11.7% [at 2.29 µM]
Cc1c(Cl)cccc1NC(=O)CC1NCCNC1=O (centres undefined) -4.3%
O=C(NC(N1CCCC1)C(Cl)(Cl)Cl)c1ccccc1 (centres undefined) -51.1%
COCC(=O)N1CCC[C@@]2(CCN(Cc3ccc(C#N)cc3)C2)C1 16.8%
CC(C)(C)NC(=O)CSc1nnc(Cc2ccc3c(c2)OCO3)n1C1CCCCC1 7.56%
Clc1ccccc1-c1nc(N2CCNCC2)c2ccccc2n1 2.98% [at 2.29 µM]
COc1ccc(NC(=O)N2CC[C@@]3(CCCN(C(=O)c4cnccn4)C3)C2)cc1 -2.53%

AC50, active:
N.N.O=C(O)C1(C(=O)O)CCC1.[Pt] 3.98 µM
CCCCCOc1ccc(C(=O)NCC2(c3ccccc3)CCOCC2)cc1 2.82 µM
O=c1c2ccccc2c(-c2ccccc2)nn1-c1ccc(Cl)c(Cl)c1 11.2 µM
CSc1cc2c(cc1C(F)(F)F)N(C(=O)Nc1cccnc1)CC2 0.00631 µM
CC1=NN(c2ccc(F)cc2)C(=O)C1C(c1cccc(O)c1)c1c(C)[nH]n(-c2ccc(F)cc2)c1=O (centres undefined) 4.47 µM
Cc1ccc(C(=O)Nc2c(C#N)c(C)c(C)n2Cc2ccccc2)cc1 3.55 µM
CC(=O)Nc1ccc(S(=O)(=O)NC2(C(F)(F)F)NC(=O)N(c3ccc(Cl)cc3)C2=O)cc1 (centres undefined) 10 µM
CCCC(=O)Nc1c2c(nn1-c1ccc(C)cc1C)CSC2 14.1 µM
COc1ccc(S(=O)(=O)Nc2ccc(F)cc2)c(C)c1C 8.91 µM
CCOC(=O)CC(NC(=O)c1ccc(C)cc1)c1ccc(C)cc1 (centres undefined) 15.8 µM
Cc1sc(=NC(=O)c2ccco2)n(C)c1-c1ccccc1 1.12 µM
CC(C)OC(=O)C1=C2SCC(=O)N2C(N)=C(C#N)C1 8.91 µM
COn1c(SCc2cccc(Cl)c2)nc2ccccc2c1=O 1.78 µM
CCCCCC1=C2CNC(CCC)(C(=O)OC)C=C2C(C)C1=O (centres undefined) 10 µM
O=C(NC(=S)NNC(=O)c1cccs1)c1ccco1 15.8 µM
Clc1ccc(Sc2cc(N3CCOCC3)nc(-c3ccccc3)n2)cc1 10 µM
CCN(Cc1ccccc1)Cc1cccc([N+](=O)[O-])c1 10 µM
COC(=O)[C@@]1(Cc2ccc(OC)cc2)[C@@H]2C(=CC(=O)[C@H]2CC(=O)C(=O)N2CCCC2)CN1C(=O)c1ccccc1 10 µM
CCOC(=O)c1oc2ccccc2c1NC(=O)c1cc(OC)cc(OC)c1 14.1 µM
COC(=O)c1sccc1NC(=O)CSc1ccc(Cl)cc1 15.8 µM
c1ccc2c(c1)oc1c(NCCCn3ccnc3)ncnc12 0.447 µM
Cn1cccc1C(=O)N1CCC2(CCCN(Cc3ccncc3)C2)CC1 1.58 µM
Cc1cccc2c(SCC(=O)NCC3CCCO3)nc(-c3ccc(F)cc3)nc12 (centres undefined) 3.98 µM
O=C(c1ccccc1)c1nn(-c2ccccc2)c(=O)cc1C(F)(F)F 10 µM
O=C(O)c1c(Cl)c(Cl)c(Cl)c(Cl)c1C(=O)Nc1ccc2cn[nH]c2c1 0.0794 µM
Cc1nnc(-c2cccc(Br)c2)c2cn(-c3ccc(Br)cc3)nc12 2 µM
COC(=O)N1CCC2(CC1)CN(C(c1ccccc1)c1ccccc1)C2 10 µM
Oc1ccc2ccccc2c1/C=C\c1ccc2c(Br)cc(Br)c(O)c2n1 2.51 µM
Cc1ccc(C2=NN(S(C)(=O)=O)C(c3cccs3)C2)cc1 (centres undefined) 11.2 µM
CC(=O)c1ccc(NC(=O)C2(c3ccccc3)CCOCC2)cc1 5.01 µM
COC(=O)[C@@]1(Cc2ccc(F)cc2)[C@H]2c3cc(C(=O)N(C)C)n(Cc4ccc(C)o4)c3C[C@H]2CN1C(=O)c1ccccc1 10 µM
Cc1cc(N2CCOCC2)nc2ccc(Cc3ccc4nc(N5CCOCC5)cc(C)c4c3)cc12 3.98 µM
CCOC(=O)c1sc(NC(C)=O)nc1-c1ccccc1 31.6 µM
COc1cc(/C=N\Nc2nc3ccccc3[nH]2)cc(OC)c1OC 15.8 µM

AC50, inactive:
Nc1cc(=O)[nH]c(N)n1
CC(=O)c1ccc(S(=O)(=O)NC(=O)NC2CCCCC2)cc1

AC50, inactive and 7.94 µM (active):
O=C(Nc1cc(C(=O)Nc2ccc(S(=O)(=O)O)cc2S(=O)(=O)O)cc(C(=O)Nc2ccc(S(=O)(=O)O)cc2S(=O)(=O)O)c1)Nc1cc(C(=O)Nc2ccc(S(=O)(=O)O)cc2S(=O)(=O)O)cc(C(=O)Nc2ccc(S(=O)(=O)O)cc2S(=O)(=O)O)c1
